Source: PubChem BioAssay (several laboratories)
The list is not random: actives were taken first. Their share in the collection is about 2.8%.
Mcl1 Noxa PPI = disrupts binding of human Mcl-1 to Noxa peptide | Q07820 | TR-FRET Mcl-1/Noxa peptide binding, 2 h | inhibition, % at 21.7 µM | 1.5% of 220,000 active;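 active means compounds that cut the protein-peptide binding signal by more than 50% relative to plate controls in a single-dose test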;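 further: His-tagged Mcl-1 with rhodamine Noxa BH3 peptide and terbium anti-His antibody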
Target sequence (Q07820 whole entry, looked up): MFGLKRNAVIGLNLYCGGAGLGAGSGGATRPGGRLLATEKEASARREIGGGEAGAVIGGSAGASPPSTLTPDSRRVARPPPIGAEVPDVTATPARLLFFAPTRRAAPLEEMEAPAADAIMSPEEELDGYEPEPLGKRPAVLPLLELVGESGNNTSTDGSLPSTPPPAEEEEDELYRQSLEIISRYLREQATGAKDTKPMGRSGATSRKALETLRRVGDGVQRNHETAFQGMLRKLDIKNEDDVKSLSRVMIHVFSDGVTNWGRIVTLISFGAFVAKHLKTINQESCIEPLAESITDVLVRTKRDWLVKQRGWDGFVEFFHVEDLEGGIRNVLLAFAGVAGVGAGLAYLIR
Mcl-1 Bim block = human Bim-Mcl-1 interaction inhibition; Bead-based flow cytometry, Bim peptide-Mcl-1 binding; Q07820; AID 1009; inhibition, % at 10 µM; 0.1% of 190,000 active; in the data active means inhibition above about 40%
Calpain2 inh = calpain II (pig) inhibition; AID 1236; 0.37% of 220,000 active; inhibition, % at 16 µM; purified calpain II, fluorogenic peptide substrate, 30 min;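 active means inhibition above about 50%, limit read from the data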
Mcl1-Bid inh = Mcl-1/Bid interaction inhibition; Q07820; TR-FRET Mcl-1/Bid-Dy647 peptide binding, 1536-well; inhibition, % at 21.7 µM; 0.97% of 220,000 active; AID 1021;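 active means compounds that cut the binding signal by more than half at the single screening dose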;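 further: His-tagged Mcl-1 with europium anti-His antibody binding Bid BH3 peptide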
zVAD death inh = L929 zVAD cell death inhibition; viability rescue, % at 10 µM; 0.38% of 220,000 active; AID 1377; L929 zVAD necroptosis rescue, ATP luminescence, 24 h; with zVAD 60 µM;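 active means activation, scaled between plate controls, above about 75%, limit read from the data; inactive means activation under that limit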
TNF death inh = blocks TNF-alpha induced death of Jurkat FADD-/- cells | Jurkat FADD-/- TNF necroptosis rescue, ATP luminescence, 24 h; 0 = TNF only, 100 = no-TNF cells | activation (protection from cell death), % at 10 µM | 0.068% of 220,000 active;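 active means activation, meaning protection from cell death, of at least 50% relative to plate controls; inactive means activation below 50%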;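 further: necroptosis triggered by 40 ng/mL TNF-alpha added together with compound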
Each line names hits and unclear results; the compound was inactive in the other large screens.

COc1ccc(-c2csc(/C(C#N)=C\c3ccc(OC)c([N+](=O)[O-])c3)n2)cc1	none
O=C1/C(=C/c2cccs2)Sc2ccccc21	Mcl-1 Bim block 75.0
COc1ccc(NC(=O)c2ccc(=O)oc2)cc1	Calpain2 inh 52.0
Cc1cccc2cc(/C=N/NC(=O)CN3CCOCC3)c(Cl)nc12	Mcl1-Bid inh 87
Nc1nn2c(C(F)(F)F)cc(=O)[nH]c2c1N=Nc1cccc(F)c1	none
CCN(CC)S(=O)(=O)c1ccc(N2CCOCC2)c(NC(=O)c2ccc(C#N)cc2)c1	none
COc1cc(/C=N/Nc2nnc3c(n2)[nH]c2ccccc23)ccc1O	Mcl1 Noxa PPI 94, Mcl1-Bid inh 90
CCOC(=O)CN/C=C(\C#N)c1ccccc1	none
Oc1ccc(/C=N/Nc2cc(N3CCCC3)nc(N3CCCC3)n2)cc1O	Mcl1 Noxa PPI 65
COc1ccc(NC(=O)CN(C)C(=O)c2oc3ccccc3c2C)cc1	none
CCC(=O)NC(c1ccccc1OC)c1ccc2cccnc2c1O (centres undefined)	none
O=C(c1ccco1)N1CCN(C(=O)C2CCCc3c2[nH]c2ccc(Cl)cc32)CC1 (centres undefined)	none
CCn1nnc(NC(=O)c2cccc(-c3cc4ccccc4oc3=O)c2)n1	none
O=C(COc1cccc(NC(=O)c2cccs2)c1)c1ccc(F)cc1	none
Cc1ccc(C)c2nc3sc(C(=O)N4CCOCC4)c(N)c3cc12	Mcl1 Noxa PPI 60
Cc1cccc(Nc2c3c(nc4ccccc24)CCC3)c1	none (no result: Mcl-1 Bim block)
CC1(C(=O)OCC(=O)Nc2ccc(C(N)=O)cc2)CC1(Cl)Cl (centres undefined)	none
COc1cc(/C=N/n2cc(-c3ccccc3)[nH]c2=S)cc(OC)c1O	none (no result: Mcl-1 Bim block)
Cc1ccc2nsnc2c1NC(=O)c1cncc(Br)c1	none
CC1CCN(C(=S)c2cn(Cc3ccccc3F)c3ccccc23)CC1	none
O=C(CCNc1ccc(Cl)cc1)c1cccs1	none
Cc1ccc2c(c1)C1CN(C)CCC1N2C(=O)c1cccc(S(=O)(=O)N(C)C)c1 (centres undefined)	none
Cc1cc(Cl)ccc1OCCCC(N)=O	Mcl1 Noxa PPI 70.7
CSc1ncc(Cl)c(C(=O)Nc2sc3c(c2C(=O)NCc2ccco2)CCCC3)n1	none
CCCCCc1nc2c(=O)[nH]c3ccccc3c2o1	Mcl1 Noxa PPI 76.8
O=C(O)C1Sc2[nH]c(=O)sc2C2c3ccc(O)cc3OC(=O)C12 (centres undefined)	none
Cc1c(O)ccc(/C=N/Nc2nc(-c3cccnc3)nc3ccccc23)c1O	Mcl1 Noxa PPI 89 (no result: Mcl-1 Bim block)
CC(C(=O)O/N=C(\N)c1cccnc1)c1ccc([N+](=O)[O-])cc1 (centres undefined)	none
Cc1cc([N+](=O)[O-])nn1Cc1ccccc1F	zVAD death inh 90.6, TNF death inh 94.6
COc1ccccc1-c1cc(C(=O)Nc2sc3c(c2C#N)CCC(C)C3)c2ccccc2n1 (centres undefined)	none
CC(=O)Nc1ccc(S(=O)(=O)NC2(C(F)(F)F)C(=O)Nc3c2c(=O)n(C)c(=O)n3C)cc1 (centres undefined)	Mcl1 Noxa PPI 52.4
O=C(COC(=O)c1ccc(NS(=O)(=O)c2cccs2)cc1)NCc1ccco1	Mcl1 Noxa PPI 107 (no result: Mcl-1 Bim block)
COCCCN1C(=O)C(=O)/C(=C(/O)c2ccc(OC)cc2)C1c1cccc(OC)c1 (centres undefined)	Mcl1 Noxa PPI 63.8
CCOC(=O)Cn1c2ccc(OC)cc2c2nc3ccccc3nc21	Mcl1-Bid inh 59
Cc1cccc(Nc2ncccc2C(=O)NCc2cccs2)c1C	Calpain2 inh 54
Cc1nc(Nc2ccc(O)cc2)c2c3c(sc2n1)CCCC3	none (no result: Mcl-1 Bim block)
CC1CCN(CCOc2ccc(Cl)c(Cl)c2)CC1	none
CN1CCN(c2nc3c(c(=O)[nH]c(=O)n3C)n2CCSc2nnnn2-c2ccccc2)CC1	none (no result: Mcl-1 Bim block)
O=C1c2ccccc2C(=O)C1Cc1cccc2ccccc12	Mcl1-Bid inh 89.3
O=C(Nc1ccc(NC(=O)c2ccccn2)cc1)C(=O)Nc1ccc2c(c1)OCCO2	Mcl1 Noxa PPI 54
COc1cccc(NC(=O)CSc2nc3ccccc3n2C)c1	Mcl1-Bid inh 84.8
CCOC(=O)c1c(NC(=O)CSc2nnnn2C)sc(C)c1-c1ccc(C)cc1	Calpain2 inh 55.8
O=[N+]([O-])c1ccc(C2Nc3cccc4cccc(c34)N2)cc1	Mcl1 Noxa PPI 67.4
COC(=O)CC(NS(=O)(=O)c1cccs1)c1cccc2ccccc12 (centres undefined)	Calpain2 inh 60
CSc1nc2cc(C)nn2c(-c2ccccc2)c1C#N	none (no result: Mcl-1 Bim block)
CC(=C/c1ccccc1)/C=C1/SC(N2CCOCC2)=NC1=O	Mcl1-Bid inh 63.7
COc1nnc(-c2ccc(N3CCCCC3)c(NC(C)=O)c2)c2ccccc12	none
CN(C)CC(C)(C)CNC(=O)C1CCN(Cc2ccccc2O)CC1	Mcl1-Bid inh 58.5
CCOC(=O)C1(Cc2cccc(F)c2)CCN(CC(O)CO)CC1 (centres undefined)	none (no result: Mcl-1 Bim block)
O=S(=O)(Cc1cc(Cl)nc(-c2ccncc2)n1)c1ccccc1	Mcl1 Noxa PPI 81
CCOC(=O)c1c(NC(=O)COC(=O)c2c(C)noc2C)sc2c1CCC2	none
CCNC(=O)/C(C#N)=C/c1c(N(Cc2ccccc2)Cc2ccccc2)nc2ccccn2c1=O	none
CC1(C)Cc2c(sc3[nH]c(=S)n(Cc4ccco4)c(=O)c23)CO1	none
CN(C)S(=O)(=O)c1cccc(NC(=S)N/N=C/c2ccc(O)c(O)c2O)c1	Mcl1 Noxa PPI 107.7 (no result: Mcl-1 Bim block)
COc1ccccc1N(C)S(=O)(=O)c1ccc(C(=O)OCC(N)=O)cc1	Mcl-1 Bim block 44
COc1cc(/C=N/NC(N)=O)cc([N+](=O)[O-])c1O	Mcl1 Noxa PPI 52
O=C(N/N=C/c1ccccc1OCc1ccccc1)c1cccs1	none
CCOc1ccc2nc(NC(=O)c3cccc(-c4cc5ccccc5oc4=O)c3)sc2c1	Mcl1 Noxa PPI 76, Mcl1-Bid inh 84
Cc1cc(-c2ccco2)n2c(nc3ccccc32)c1C#N	Mcl1-Bid inh 96
CCn1c(C)c(C2=CCN(S(=O)(=O)c3ccccc3)CC2)c2ccccc21	none
O=C(COC(=O)/C=C/c1ccc([N+](=O)[O-])cc1)NC(c1ccccc1)c1ccccc1	none
Cc1ccccc1C(=O)c1cccn1CC(=O)NCCN1CCN(c2cccc(C)c2C)CC1	none
O=C(CSc1nnc(SCc2ccccc2)s1)N/N=C/C=C/c1ccco1	Mcl1 Noxa PPI 106.4
Cc1occc1-c1nnc(SCC(=O)N2CCCCC2)o1	none
O=[N+]([O-])c1ccc(Nc2ccc3ccccc3c2)nc1	none
CSc1nc(NCCOCCO)c2sc3nc(-c4ccco4)c4c(c3c2n1)CCC4	Mcl1 Noxa PPI 96
CC(NC(=O)Nc1ccccn1)N1C(=O)C2C3C=CC(C3)C2C1=O (centres undefined)	Mcl-1 Bim block 48.0
CCN(CC)c1ccc(NC(=O)c2cccnc2)cc1	none
COc1cc(O)oc1C=Nc1ccc(C(=O)O)cc1	none
N#Cc1c(-c2ccco2)cc(-c2ccccc2)[nH]c1=O	none (no result: Mcl-1 Bim block)
